Source: PubChem (National Center for Advancing Translational Sciences (NCATS))
In the library only some 10% were active in any assay of this set; here they are far more common.
BAZ2B inh: inhibitors of human BAZ2B bromodomain; Q9UIF8; AlphaScreen BAZ2B-H3K14Ac peptide displacement; Potency, µM (titrated, usually from 114 µM), without a hit: at the top dose activity change, negative = inhibition, hits mostly inhibitors; 360,000 tested, 4.4% active; AID 504333; note: potency is the fitted concentration of half-maximal effect; % is set by controls: 0 for no effect and ±100 for the full control effect; nearly all actives have a fitted effect of over 60% in size
Target sequence (Q9UIF8 whole entry, looked up): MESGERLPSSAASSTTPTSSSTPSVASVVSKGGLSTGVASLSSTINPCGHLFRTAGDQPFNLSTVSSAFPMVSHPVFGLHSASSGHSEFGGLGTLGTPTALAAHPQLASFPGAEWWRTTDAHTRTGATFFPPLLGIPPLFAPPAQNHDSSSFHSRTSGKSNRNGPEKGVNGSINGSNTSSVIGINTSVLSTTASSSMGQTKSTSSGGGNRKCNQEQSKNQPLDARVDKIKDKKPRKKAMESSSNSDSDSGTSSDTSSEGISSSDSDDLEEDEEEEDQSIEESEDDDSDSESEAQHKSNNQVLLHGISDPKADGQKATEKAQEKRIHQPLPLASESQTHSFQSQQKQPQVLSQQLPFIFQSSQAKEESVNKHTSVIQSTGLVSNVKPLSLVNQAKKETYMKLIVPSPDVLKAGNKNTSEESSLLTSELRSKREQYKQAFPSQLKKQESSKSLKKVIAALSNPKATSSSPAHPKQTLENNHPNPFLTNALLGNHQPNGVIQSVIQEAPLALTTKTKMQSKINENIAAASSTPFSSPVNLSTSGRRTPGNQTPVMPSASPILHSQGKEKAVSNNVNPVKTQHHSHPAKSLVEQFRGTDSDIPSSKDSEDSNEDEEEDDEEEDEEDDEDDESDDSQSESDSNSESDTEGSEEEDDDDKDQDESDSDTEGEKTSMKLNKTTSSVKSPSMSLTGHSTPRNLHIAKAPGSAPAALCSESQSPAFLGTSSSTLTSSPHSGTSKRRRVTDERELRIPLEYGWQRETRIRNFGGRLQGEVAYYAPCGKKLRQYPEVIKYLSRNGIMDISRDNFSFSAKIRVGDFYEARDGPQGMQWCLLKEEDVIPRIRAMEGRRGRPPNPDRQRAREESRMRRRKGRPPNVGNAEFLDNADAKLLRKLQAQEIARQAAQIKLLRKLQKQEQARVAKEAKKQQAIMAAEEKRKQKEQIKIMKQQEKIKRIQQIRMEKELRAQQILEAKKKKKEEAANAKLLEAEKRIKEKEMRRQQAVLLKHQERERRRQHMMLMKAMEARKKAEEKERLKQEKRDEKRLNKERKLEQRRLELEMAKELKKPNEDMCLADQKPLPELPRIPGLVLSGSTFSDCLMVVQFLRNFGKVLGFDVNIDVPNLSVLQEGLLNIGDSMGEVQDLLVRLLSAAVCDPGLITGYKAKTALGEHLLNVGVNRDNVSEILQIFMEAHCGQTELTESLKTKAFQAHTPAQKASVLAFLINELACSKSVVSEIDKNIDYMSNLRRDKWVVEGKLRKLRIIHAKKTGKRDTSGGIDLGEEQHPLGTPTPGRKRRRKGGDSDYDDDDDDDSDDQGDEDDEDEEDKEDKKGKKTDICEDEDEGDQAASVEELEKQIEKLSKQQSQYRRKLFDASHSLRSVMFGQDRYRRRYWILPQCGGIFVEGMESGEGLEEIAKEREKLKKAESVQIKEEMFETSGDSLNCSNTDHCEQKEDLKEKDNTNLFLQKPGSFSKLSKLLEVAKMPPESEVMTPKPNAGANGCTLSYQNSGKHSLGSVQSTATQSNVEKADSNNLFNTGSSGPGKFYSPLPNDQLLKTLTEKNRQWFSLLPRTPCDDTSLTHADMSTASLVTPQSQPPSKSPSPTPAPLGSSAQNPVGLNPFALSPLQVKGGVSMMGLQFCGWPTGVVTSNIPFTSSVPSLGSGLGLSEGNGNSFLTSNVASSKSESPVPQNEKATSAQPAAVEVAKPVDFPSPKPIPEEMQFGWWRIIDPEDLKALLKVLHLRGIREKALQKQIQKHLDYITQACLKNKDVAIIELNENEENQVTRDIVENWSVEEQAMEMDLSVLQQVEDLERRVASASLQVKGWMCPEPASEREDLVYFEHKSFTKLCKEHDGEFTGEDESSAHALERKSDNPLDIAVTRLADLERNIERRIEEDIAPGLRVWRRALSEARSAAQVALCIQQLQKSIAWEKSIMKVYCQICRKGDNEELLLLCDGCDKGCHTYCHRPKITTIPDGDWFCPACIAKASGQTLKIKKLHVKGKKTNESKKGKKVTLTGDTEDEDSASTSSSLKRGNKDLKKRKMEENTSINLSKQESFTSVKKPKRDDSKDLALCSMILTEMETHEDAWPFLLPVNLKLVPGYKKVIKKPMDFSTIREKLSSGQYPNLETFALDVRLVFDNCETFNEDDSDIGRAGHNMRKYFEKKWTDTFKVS
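Inhibition is scored as reduced AlphaScreen emission. The BAZ2B/b-H3(5-23)K14Ac complex (50 nM each) in PBS pH 7.4, 0.01% Tween-20 meets compound (up to 110 uM) for 30 min at RT before bead addition.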
G9a inh: blocks human histone lysine methyltransferase G9a; G9a H3K9 monomethylation, AlphaScreen, 2 h; Potency, µM (series often up to 102 µM), inactives show at the top dose activity, negative = inhibition, most hits filed as inhibitors; 350,000 tested, 8.8% active; note: potency is the fitted concentration of half-maximal effect; % is set by controls: 0 for no effect and ±100 for the full control effect; nearly all actives have a fitted effect of over 75% in size
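G9a (20 nM) preincubated 15 min RT with compounds, then 500 nM biotinylated H3K9 peptide and 20 uM SAM added; 2 h RT reaction. Monomethyl-H3K9 product detected by AlphaScreen with anti-H3K9me1 antibody, streptavidin donor and anti-rabbit IgG acceptor beads.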
CtBP-E1A inh: CtBP/E1A binding inhibition | AlphaScreen GST-E1A/His-CtBP binding, 1536-well; stronger effect = lower value | activity change, % (no concentration beside the values) | 340,000 tested, 0.49% active | AID 651724; in the data active = activity change below about -65%; inconclusive = mostly about -30% to -63%; note: % is set by controls: 0 for no effect and ±100 for the full control effect
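GST-E1A and His-tagged CtBP (125 nM each as 5X stock) were preincubated with pin-transferred compound for 2 h at 37 °C in the dark, then glutathione donor and nickel acceptor beads were added for 1 h before AlphaScreen reading.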
Six1-Eya2 blk: blocks human Six1 binding to Eya2. AlphaScreen GST-Six1/His-Eya2 binding, biochemical; stronger effect = lower value. activity change, % (test concentration not listed). 360,000 tested, 0.56% active; in the data active = activity change below about -65%; inconclusive = mostly about -30% to -63%; note: % is set by controls: 0 for no effect and ±100 for the full control effect
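AlphaScreen with GST-Six1 and His-Eya2 (5X mix: 250 nM and 500 nM), glutathione donor and nickel acceptor beads; buffer 50 mM Tris pH 8.0, 300 mM NaCl, 1 mM TCEP; 1 h at 37 C in the dark.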
JMJD2A Tudor inh: blocks the human JMJD2A Tudor domain. O75164. AlphaScreen JMJD2A-Tudor / H3K4me3 peptide binding. Potency, µM (doses to about 114 µM), for inactives: at the highest dose activity change, negative = inhibition, hits mostly inhibitors. 390,000 tested, 4.4% active; note: potency is the fitted concentration of half-maximal effect; % is set by controls: 0 for no effect and ±100 for the full control effect; nearly all actives have a fitted effect of over 50% in size
HP1b binding inh: blocks HP1-beta chromodomain binding to methylated histone tails; AlphaScreen HP1-beta / biotin-H3K9me3 peptide binding; 390,000 tested, 0.56% active; Potency, µM (top dose mostly 114 µM), without a hit: at the highest dose activity change, negative = inhibition, usual class: inhibitors; note: potency is the fitted concentration of half-maximal effect; nearly all actives have a fitted effect of over 70% in size
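HP1-beta protein (50 nM final) preincubated 30 min at room temperature with biotinylated H3(1-18)K9me3 peptide (50 nM) in PBS pH 7.4, 0.01% Tween-20, then compound added for 30 min. AlphaScreen streptavidin donor/nickel chelate acceptor beads (10 ug/mL final), 30 min dark, luminescence read.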
* marks the source's active call; other numbers are inactive results; ? = inconclusive; / = not tested or not shown; [ ] = remark or other dose. Unless noted, calls come from the whole dose curve; as a rule, active = well fitted inhibition curve with a large enough effect; inconclusive = small, poorly fitted or top-dose-only effect; inactive = no such curve, though single readings can be large or run the other way.

SMILES | BAZ2B inh | G9a inh | CtBP-E1A inh | Six1-Eya2 blk | JMJD2A Tudor inh | HP1b binding inh
O=c1c(Cl)c(O)c2cccc3c4ccccc4n1c23 | -27% | 45µM* | -9 | ? | -26% | 6%
COc1cc(NS(=O)(=O)c2ccc(NC(=O)c3ccc(OC)c(Br)c3)cc2)nc(OC)n1 | -7% | ? | / | / | -18% | 27%
O=C(C[n+]1cccc(C(=O)Nc2ccccc2)c1)c1ccccc1 | / | / | -7 | -21 | / | /
CC(C)[C@H](NC(=O)c1ccccc1Cl)C(=O)Nc1nc(-c2ccccn2)cs1 | 32µM* | -4% | -83* | -80* | 45µM* | 18%
COc1ccc(Nc2cc(C(=O)NCCCN(C)C3CCCCC3)c3ccccc3n2)c(OC)c1 | / | ? | / | / | 20µM* | ?
CCn1cnc2cc(NCc3ccccc3Cl)ccc21 | ? | 45µM* | -16 | -19 | ? | ?
Cc1ccc(S(=O)(=O)N(CC(=O)O)Cc2ccco2)cc1 | 56µM* | 32µM* | 3 | -4 | 89µM* | -10%
Cc1ccc(C)c(N2CCN(C(c3ccc(F)cc3)c3nnc(-c4ccccc4)o3)CC2)c1 (stereo not drawn) | -39% | ? | / | / | ? | 4%
COC(=O)c1c(C)nc(C)c(C(=O)OC)c1-c1ccc(OC)c(OC)c1 | -2% | 4% | -3 | 4 | -10% | -1%
CCOc1ccc2nc(SCC(=O)NCc3ccc(OC)cc3)[nH]c2c1 | 6% | 8% | 3 | -3 | 13% | 29%
COc1ccccc1OCC(=O)N1CCCC(Nc2ccc(C)c(C)c2)C1 (stereo not drawn) | ? | / | 0 | -5 | ? | -28%
CCC1CN(CC(=O)NCc2cccc(Br)c2)c2ccccc2S1 (stereo not drawn) | -3% | ? | / | / | -33% | 18%[57 µM]
O=S(=O)(O)c1cc(O)c2ccc(Nc3ccccc3)cc2c1 | / | / | 5 | ? | 2.8µM* | ?
O=C(C1=C(O)C(=O)N(CCc2ccccc2)C1c1ccncc1)c1cc2ccccc2o1 (stereo not drawn) | -2% | ? | -14 | 2 | -25% | 23%
O=C(C1=C(O)C(=O)N(c2nccs2)C1c1ccccc1)c1cc2ccccc2o1 (stereo not drawn) | 40µM* | 3.5µM* | -1 | -5 | -32% | -14%
O=c1c2[nH]c3cc(Br)sc3c2cnn1Cc1ccccc1F | / | / | / | / | 40µM* | /
O=C(Cc1ccc(Cl)cc1)Nc1ccc(S(=O)(=O)Nc2ncccn2)cc1 | -29% | 79µM* | 5 | 0 | -9% | 40%
Clc1ccc(Oc2ccccc2)c2ncccc12 | 33% | -5%[2.33 µM] | 0 | 7 | 18% | 59%
Cc1ccc(N2C(=O)c3[nH]nc(-c4ccc(Cl)cc4)c3C2c2ccc(F)cc2)cc1 (stereo not drawn) | / | -1%[59 µM] | / | / | -31% | 21%
Oc1ccc2[nH]cnc2c1CN1CCCCC1 | 11% | 5.6µM* | -2 | -3 | 4% | 24%
CN(C)CCCNC(=O)/C(=N\O)c1ccccc1 | -22% | 56µM* | 0 | 18 | -3%[57.1 µM] | 50%
COc1ccc(N2CC(NC(=O)c3ccc4c(c3)OCO4)CC2=O)cc1 (stereo not drawn) | -3% | -23%[59 µM] | / | / | -15% | 24%
Cc1ccc2c(c1)N(C)/C(=C/c1cccc[n+]1CCO)S2 | -1% | 32µM* | -1 | 0 | ? | 16%
CCN1CCN(C(c2ccc(C(F)(F)F)cc2)c2ccc3cccnc3c2O)CC1 (stereo not drawn) | 28µM* | 2.5µM* | -1 | -86* | 50µM* | ?
Cc1cc([N+](=O)[O-])c(C)cc1-c1ccc(/C=N/NC(=O)c2cccnc2)o1 | ? | 45µM* | -4 | -9 | -16% | 26%
SMILES | BAZ2B inh | G9a inh | CtBP-E1A inh | Six1-Eya2 blk | JMJD2A Tudor inh | HP1b binding inh
CCOc1ccc(NC(=O)Nc2ccc(Cc3ccncc3)cc2)cc1 | 5% | 9% | 7 | 5 | -9% | 32%
Cc1ccc(CN(C(=O)c2ccccc2F)c2ccccn2)o1 | ? | -31%[59 µM] | / | / | -26% | 10%
O=C1CN(C(=O)COc2ccc(Br)cc2F)c2ccccc2N1 | 9% | 45µM* | 0 | 7 | -17% | 22%
O=C(Nc1nnc(-c2ccco2)o1)c1ccc(S(=O)(=O)N2CCCC2)cc1 | / | ? | -14 | -4 | -8% | 48%
COc1cc(/C=C(\C#N)C(N)=O)cc(CSc2nc3ccccc3s2)c1O | / | 5µM* | / | / | / | /
CCOc1cc(/C=C/C(=O)c2ccc(OC)c(CN3CCOCC3)c2)cc(Br)c1O | ? | 45µM* | -3 | 4 | ? | -37%
COc1ccccc1N1CCN(CCc2n[nH]c(=S)n2-c2ccccc2)CC1 | 50µM* | ? | 3 | 1 | 18µM* | 2%
COc1ccc(CNS(=O)(=O)CCNC(=O)c2cccc(OC)c2)cc1 | 5% | 50µM* | -11 | 6 | -14% | 21%
O=C1COc2ccc(C(=O)CSc3nnc(-c4cccs4)n3Cc3ccccc3)cc2N1 | -8% | ? | -2 | -3 | -15% | 28%
Cc1c(CCNC(=O)c2ccc(C(C)(C)C)cc2)sc2nc(-c3ccc(F)cc3)nn12 | -1% | 1%[59 µM] | / | / | -22% | 45%
CC(=O)c1cccc(NC(=O)Nc2sc3nc4n(c(=O)c3c2C)CCC(C)CC4)c1 (stereo not drawn) | -8% | -3%[59 µM] | / | / | -20% | -3%
O=C1CCCC2=C1C1(CCSCC1)N=C(Nc1nc3ccccc3o1)N2 | / | / | / | / | -13% | /
CCOc1ccc(NC(=O)c2cnc3sc(N4CCOCC4)nn3c2=O)cc1 | -11% | 17%[59 µM] | / | / | -24% | -35%
CCC(COC)NC(=O)CCc1nnc(Cc2c[nH]c3ccccc23)o1 (stereo not drawn) | -4% | ? | 8 | 1 | 5% | 42%
Cc1nc(CS(=O)(=O)c2ccccc2)cc(Sc2ccc(Cl)cc2Cl)n1 | 5% | 36%[59 µM] | 2 | 1 | -6% | 33%
CCC(=O)N1CCc2cc(CNC(=O)C(CC)c3ccccc3)ccc21 (stereo not drawn) | 2% | -2%[59 µM] | / | / | -10% | 30%
NC(=O)c1c(NC(=O)c2ccccc2)sc2c1CCN(Cc1ccccc1)C2 | -4% | 3% | -15 | 1 | -18% | 47%
N[C@@H](Cc1ccccc1)C(=O)N1CCC(C(=O)N[C@@H](CCC(=O)O)C(=O)O)CC1 | 1% | 79µM* | / | 11 | 18µM* | 19%
COc1ccc(C2NC(=O)NC(C)=C2[N+](=O)[O-])cc1OC (stereo not drawn) | 1% | 23%[59 µM] | 4 | 11 | 4% | 35%
